Screening results from PubChem BioAssay.
A selection: hits, their analogues and other compounds. The true share with any hit is near 19%.
HT1080-NT tox: qHTS for induction of synthetic lethality in tumor cells producing 2HG: qHTS for the HT-1080-NT fibrosarcoma cell line; 1.6% of 360,000 active; Potency, µM (top dose mostly 46.1 µM), hits mostly cytotoxic; AID 686970, 2013; HT-1080-NT fibrosarcoma viability, CellTiter-Glo ATP luminescence, 48 h;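 also: NT is the 2HG producing partner of a matched IDH1 knockdown line; nearly all actives have a fitted effect of over 55% in size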
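Compounds were tested in concentration-response format on HT-1080-NT cells for 48 hours at 37 degrees C. Cell viability came from CellTiter-Glo luminescence; curves were classified by r2, response magnitude and activity.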
IL1B secr inh: qHTS for Inhibitors of Inflammasome Signaling: IL-1-beta AlphaLISA Primary Screen. AID 743279, 2014. THP-1 LPS/ATP IL-1B secretion, AlphaLISA, 16 h; active compounds read low. activity change, % at 57.5 µM. 4.7% of 360,000 active; in the data active = activity change below about -50%; inconclusive = mostly about -30% to -49%
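Secreted IL-1B measured by AlphaLISA bead assay after 16 h compound exposure of THP-1 cells; compounds (final up to 57.5 uM) added 1 h before LPS (250 ng/mL) and ATP (1.25 mM) stimulation; lower signal means less secretion.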
HT1080 IDH1KD tx: qHTS for induction of synthetic lethality in tumor cells producing 2HG: qHTS for the HT-1080-IDH1KD cell line; HT-1080 IDH1 knockdown viability, ATP luminescence, 48 h; Potency, µM (titrated, usually from 46.1 µM), most hits filed as cytotoxic; 2% of 360,000 active; AID 686971, 2013
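In this qHTS, HT-1080 cells depleted of IDH1 are exposed for 48 h at 37 °C to compound titrations. Toxicity is scored from CellTiter-Glo luminescence, with DMSO as full viability and medium alone as none.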
TDP1 cell noCPT: qHTS for Inhibitors of human tyrosyl-DNA phosphodiesterase 1 (TDP1): qHTS in cells in absence of CPT. DT40 Tdp1-/- hTDP1 cells, no CPT, ATP luminescence, 48 h. Potency, µM (doses to about 46.2 µM), usual class: inhibitors. 15% of 420,000 active. AID 686978, 2013; also: nearly all actives have a fitted effect of over 55% in size
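Seeded 400 DT40-hTDP1 cells/well (vehicle DMSO, no 20 nM CPT); pinned compounds; ≥48 hr at 37 °C; CellTiter-Glo luminescence as viability measure.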
DT40 TDP1 CPT: qHTS for Inhibitors of human tyrosyl-DNA phosphodiesterase 1 (TDP1): qHTS in cells in presence of CPT; chicken DT40 Tdp1-/-;hTDP1 cells + 20 nM CPT, ATP luminescence, 48 h; Potency, µM (doses to about 46.2 µM), hits mostly inhibitors; 12% of 420,000 active; AID 686979, 2013; also: nearly all actives have a fitted effect of over 55% in size
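Cell growth measured by CellTiter-Glo luminescence after a minimum 48 h, 37 C compound exposure with 20 nM CPT in Tdp1-knockout DT40 cells stably expressing hTDP1, seeded 400/well; qHTS titration format.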
uPA generation: qHTS for Inhibitors of Cell Surface uPA Generation | 0.31% of 330,000 active | Potency, µM (doses to about 38.3 µM), usual class: inhibitors | cell surface uPA generation assay, qHTS; active = well fitted inhibition curve with a large enough effect; inconclusive = small, poorly fitted or top-dose-only effect; inactive = no such curve, though single readings can be large or run the other way; tested in mouse RAW 264.7 cells; also: nearly all actives have a fitted effect of over 55% in size
Numbers stand for hits; 0 = inactive; ? = inconclusive; - = no result given; [ ] = another dose, or the depositor's remark. Unless noted, calls follow the shape of the dose curve; as a rule, active = well fitted curve in the direction sought with a large enough effect; inconclusive = small, poorly fitted or top-dose-only effect, or another doubt; inactive = no such curve, though single readings can be large; an effect the other way counts as inactive or inconclusive.

SMILES | HT1080-NT tox | IL1B secr inh | HT1080 IDH1KD tx | TDP1 cell noCPT | DT40 TDP1 CPT | uPA generation
CC(=O)Oc1cccc(/C=c2\sc3nc(-c4ccco4)nn3c2=O)c1 | 0 | ? | 0 | 16.4µM | ? | 0
O=C(NCc1cccnc1)c1cc(Sc2ccc(F)cc2F)nc2ccccc12 | 0 | ? | 0 | 20.6µM | 23.1µM | 0
CCCNC(=O)c1ccc(Cn2c(=O)c3cccn3c3cccnc32)cc1 | - | - | - | 0 | 0 | -
COC(=O)CN(c1cc(Cl)ccc1OC)S(=O)(=O)c1ccc(C)cc1 | 18µM | 0 | 16µM | 18µM | ? | 0
COc1ccc2ccccc2c1/C=N/Nc1ccc(Cl)c(C(=O)O)c1 | 0 | 0 | 0 | 0 | 0 | 0
Clc1cccc(OCCn2cncn2)c1Cl | 0 | 0 | 0 | 0 | 0 | 0
COc1ccc(C2C3=C(N=C4SCC(=O)N42)c2ccccc2CC3)cc1OC (stereo not drawn) | 0 | 0 | 0 | 14.6µM | 14.6µM | -
CCOC(=O)CSC1=C(C#N)C(=O)NC(c2ccc(OC)c(OC)c2)S1 (stereo not drawn) | 0 | 0 | 0 | 12µM | 16µM | 0
Cc1ccc2c(/C=C/c3ccc(N(C)C)cc3)ccnc2c1 | - | - | - | ? | 11.2µM | -
CC(C)C[C@@H](CN1CCCC1CN1C(=S)NC[C@@H]1Cc1ccccc1)N1C[C@H](Cc2ccc(O)cc2)N(CC2CCCCC2)C1=S (stereo partly drawn) | ? | 0 | ? | 18µM | ? | -
O=C(N/N=C/c1ccc(Cl)cc1)c1ccc2nc[nH]c2c1 | ? | 0 | 0 | ? | ? | -
CCNc1nc2ccccc2[nH]1 | 0 | 0 | 0 | 0 | 0 | 0
COc1ccc(C(=O)NCC(c2ccco2)N2CCc3ccccc3C2)cc1 (stereo not drawn) | 0 | 0 | 0 | ? | ? | 0
COc1cccc(N2CCN(c3ncnc4c3nc3n4CCCCC3)CC2)c1 | - | - | - | 10.3µM | 16.4µM | -
C#CCn1c(=NC(=O)c2ccco2)sc2cccc(Cl)c21 | 0 | 0 | 0 | 0 | 0 | 0
COC(=O)CSC1=C(C#N)C(c2ccc3c(c2)OCO3)C2=C(CCCC2=O)N1 (stereo not drawn) | 0 | 0 | 0 | 0 | 0 | 0
Cc1ccc(C)c(N2CC(C(=O)Nc3cc(C)on3)CC2=O)c1 (stereo not drawn) | 0 | 0 | 0 | 0 | 0 | 0
O=C(O)CCc1ccc(-c2ccccc2)n1-c1cccc(Br)c1 | - | - | - | 0 | 0 | -
CC(C)c1nc2c(c(=O)c3ccccc3n2C)c(=O)n1-c1ccc(F)cc1 | 0 | 0 | 0 | 11.6µM | 14.6µM | 0
Cc1cccc(CNC(=O)c2cnn(-c3nccc(-c4ccccc4F)n3)c2C)n1 | - | - | - | 0 | 0[9.04 µM] | -
NS(=O)(=O)c1ccc(NC(=S)N2CCN(c3cccc(Cl)c3)CC2)cc1 | ? | 0 | ? | 7.3µM | ? | 0
O=C(N/N=C/c1sc2ccccc2c1O)c1cccc2ccccc12 | ? | 0 | ? | 5.2µM | 2.6µM | 0
CCc1ccc(NC(=O)CCS(=O)(=O)c2ccc3c(c2)oc(=O)n3C)cc1 | - | - | - | 0 | 0 | -
N#Cc1ccc(S(=O)(=O)N2CCN(C(=O)[C@@H]3CCCN3C(=O)c3cccs3)CC2)cc1 | 0 | 0 | 0 | 0 | 0 | 0
CCOc1cc(C)c(S(=O)(=O)Nc2ccc3cn[nH]c3c2)cc1C | 0 | -69.6 | 0 | 10µM | 18.4µM | 0
SMILES | HT1080-NT tox | IL1B secr inh | HT1080 IDH1KD tx | TDP1 cell noCPT | DT40 TDP1 CPT | uPA generation
CN1OC[C@@H]2CN(C(=S)NCCc3ccccc3)[C@H](c3ccc(-n4ccnc4)cc3)C[C@@H]21 | 0 | 0 | 0 | 0 | 0 | -
Cn1cc(S(=O)(=O)N2CCOCC2)cc1C(=O)Nc1ccc(Cl)c(C(F)(F)F)c1 | - | - | - | 23µM | ? | -
CCCCCCC[C@@H](C/C=C/CCC(=O)O)OC | 0 | 0 | 0 | 0 | 0 | 0
CC(=O)c1ccc(NC(=O)Cn2nc(C(F)(F)F)c3c2CCC3)cc1 | - | - | - | 0 | 0 | -
CCOC(=O)c1ccc(NC(=S)N2CCSC2c2ccc(Cl)cc2)cc1 (stereo not drawn) | 0 | 0 | 0 | 16.4µM | ? | 0
OC(COc1ccccc1)CN1CCOCC1 (stereo not drawn) | 0 | 0 | 0 | 0 | 0 | 0
COc1ccccc1NC(=O)c1cc2c(CO)cnc(C)c2oc1=Nc1ccc(OC)c(OC)c1 | 0 | 0 | 0 | ? | 9.2µM | 0
COc1cc(OC)c(NC(=O)c2nn(-c3ccc(C)cc3)c(=O)c3c2c2ccccc2n3C)cc1Cl | - | - | - | 0 | 0 | -
CCN(CC)S(=O)(=O)c1ccc(C(=O)NCCSc2c(-c3ccc(C)cc3)[nH]c3ccccc23)cc1 | - | - | - | 8.2µM | 5.8µM | -
CC1(C(=O)NS(=O)(=O)c2ccc(F)cc2F)CCN1C(=O)c1ccccc1CCc1ccccc1 (stereo not drawn) | 0 | 0 | 0 | ? | ? | -
OCC1(Cc2ccccc2)CCCN(Cc2ccc3c(c2)OCCO3)C1 (stereo not drawn) | 0 | 0 | 0 | 0 | 0 | 0
